# Screening results from PubChem BioAssay.
# Compounds with a hit are over-represented: about 5.7% of the library has one in this group of screens.
# KDM4E inh: inhibitors of human JMJD2E histone demethylase; JMJD2E catalytic domain, FDH-coupled NADH fluorescence (FDH is formaldehyde dehydrogenase); B2RXH2; Potency, µM (doses to about 57.1 µM), usual class: inhibitors; hit rate 1.6% among 230,000; AID 2147; active = well fitted inhibition curve with a large enough effect, not every such curve was filed as active; inconclusive = small, poorly fitted or top-dose-only effect, or another doubt; inactive = no such curve, though single readings can be large or run the other way; also: nearly all actives have a fitted effect of over 50% in size
# PI5P4Ka inh: blocks human PI5P4K alpha kinase activity. PI5P4Kalpha enzyme, ADP-Glo luminescence, 60 min; active compounds read low. max response, %. hit rate 1.2% among 330,000. P48426; active = max response of -50% or lower; inconclusive = between -30% and -50%; inactive = -30% or higher; also: value at the top dose of about 77 µM
#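 Single end-point luminescence (ADP-Glo) quantified ADP from PI5P4Kalpha turnover; ATP 5 microM final, 1 h at RT, 0.1% CHAPS and 0.28 mM EGTA in HEPES pH 7.4.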
# JMJD2A Tudor: blocks the human JMJD2A Tudor domain. hit rate 4.4% among 390,000. O75164. AID 504339. AlphaScreen JMJD2A-Tudor / H3K4me3 peptide binding. Potency, µM (doses to about 114 µM), most hits filed as inhibitors; also: nearly all actives have a fitted effect of over 50% in size
# BAZ2B block: blocks human BAZ2B; AlphaScreen BAZ2B-H3K14Ac peptide displacement; Potency, µM (titrated, usually from 114 µM), usual class: inhibitors; hit rate 4.4% among 360,000; AID 504333; also: nearly all actives have a fitted effect of over 60% in size
#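 Inhibition is scored as reduced AlphaScreen emission. The BAZ2B/b-H3(5-23)K14Ac complex (50 nM each) in PBS pH 7.4, 0.01% Tween-20 meets compound (up to 110 uM) for 30 min at RT before bead addition.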
# HP1b chromo inh: HP1-beta chromodomain-methylated histone interaction inhibition; P83916; AlphaScreen HP1-beta / biotin-H3K9me3 peptide binding; Potency, µM (highest dose often 114 µM), hits mostly inhibitors; hit rate 0.56% among 390,000; also: nearly all actives have a fitted effect of over 70% in size
#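 AlphaScreen: HP1-beta (50 nM) preformed 30 min with biotin-H3(1-18)K9me3 peptide (50 nM) in PBS pH 7.4, 0.01% Tween-20. Compound added for 30 min at RT, then streptavidin donor/nickel chelate acceptor beads (10 ug/mL) for 30 min.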
# L3MBTL1 block: blocks human L3MBTL1 | Q9Y468 | AlphaScreen L3MBTL1–H3K9me1 peptide binding | Potency, µM (titrated, usually from 57.1 µM), actives largely listed as inhibitors | hit rate 0.66% among 230,000 | AID 485360; also: nearly all actives have a fitted effect of over 60% in size
# Target sequence (Q9Y468 whole entry, looked up): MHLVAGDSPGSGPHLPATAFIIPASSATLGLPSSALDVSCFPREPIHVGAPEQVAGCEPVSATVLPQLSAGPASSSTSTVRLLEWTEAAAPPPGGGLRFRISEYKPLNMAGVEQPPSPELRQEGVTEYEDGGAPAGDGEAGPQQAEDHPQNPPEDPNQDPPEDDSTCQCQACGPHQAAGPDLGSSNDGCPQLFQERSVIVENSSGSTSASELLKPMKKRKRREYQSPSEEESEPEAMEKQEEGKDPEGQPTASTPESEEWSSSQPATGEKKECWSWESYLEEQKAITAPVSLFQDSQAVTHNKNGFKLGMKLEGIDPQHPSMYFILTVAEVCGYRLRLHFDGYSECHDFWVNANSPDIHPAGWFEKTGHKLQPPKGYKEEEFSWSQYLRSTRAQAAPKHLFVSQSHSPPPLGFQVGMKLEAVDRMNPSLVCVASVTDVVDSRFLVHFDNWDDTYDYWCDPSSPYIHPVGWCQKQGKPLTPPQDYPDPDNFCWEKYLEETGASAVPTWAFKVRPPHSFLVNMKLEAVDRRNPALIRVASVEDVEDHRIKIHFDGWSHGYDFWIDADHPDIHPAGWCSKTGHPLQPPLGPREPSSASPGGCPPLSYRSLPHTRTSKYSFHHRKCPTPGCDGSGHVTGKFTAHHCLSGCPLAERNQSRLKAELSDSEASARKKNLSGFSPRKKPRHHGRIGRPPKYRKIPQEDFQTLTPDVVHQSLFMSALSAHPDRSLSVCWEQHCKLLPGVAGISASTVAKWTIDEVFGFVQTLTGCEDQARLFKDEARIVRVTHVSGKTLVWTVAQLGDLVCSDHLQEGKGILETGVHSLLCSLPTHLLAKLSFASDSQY
#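 First, the protein-peptide complex forms for 30 min at room temperature (L3MBTL1 50 nM, biotinylated H3K9me1 peptide 75 nM). Next, compounds are pin-transferred and incubated 30 min. Finally, AlphaScreen beads are added and read after 30 min.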
# A number is an active result; . = inactive; ? = inconclusive; / = no result given; [ ] = remark or other dose. Unless noted, calls follow the shape of the dose curve; as a rule, active = well fitted inhibition curve with a large enough effect; inconclusive = small, poorly fitted or top-dose-only effect; inactive = no such curve, though single readings can be large or run the other way.
SMILES,KDM4E inh,PI5P4Ka inh,JMJD2A Tudor,BAZ2B block,HP1b chromo inh,L3MBTL1 block
CCOc1ccccc1Nc1nc(N)nc(CN(C)C2CCCCC2)n1,.,.,50.1µM,17.8µM,.,?
CCOc1ccc(C(=O)c2ccc(OC)c(O)c2O)cc1,25µM,/,/,/,/,/
COc1ccccc1-c1oc2ccccc2c1C#CC1(O)CCCCC1,/,.,.,/,.,.
O=C(NCc1n[nH]c(=S)n1-c1ccc(Br)cc1)c1cccs1,.,.,25µM,.,.,/
COc1cc(/C=N/NS(=O)(=O)c2ccc(C(C)(C)C)cc2)cc([N+](=O)[O-])c1O,.,.,56.2µM,?,?,.
COc1cccc(C(=O)NC(=S)Nc2ccccc2N2CCCC2)c1,.,.,?,28.2µM,22.4µM,.
Cc1ccc(S(=O)(=O)NNC(=O)c2ccncc2)cc1[N+](=O)[O-],/,.,3.98µM,.,.,/
COc1ccccc1CNc1ccc(-c2nc(-c3ccncc3)no2)cc1[N+](=O)[O-],/,/,.,.,.,/
CCOC(=O)C1CCCN(C2=NC(=O)/C(=C/c3ccc(OC)cc3OC)S2)C1 (configuration not stated),/,-79,.,.,.,/
CCc1nnc(NC(=O)CN2CCOCC2)s1,.,/,?,.,.,.
CC(=O)c1cccc(Nc2nn(-c3ccc(OC(F)(F)F)cc3)nc2C(C)=O)c1,/,/,.,.,.,/
O=C(C[n+]1ccccc1)N/N=C/c1ccc(C(=O)O)cc1,/,.,.,79µM,.,.
CC(C)c1cnc2c(c1SCC(=O)Nc1cccc([N+](=O)[O-])c1)c(=O)n(C)c(=O)n2C,/,/,?,.,.,/
COc1cccc(N2CCN(C(=O)c3cccc(NC4=NC5CS(=O)(=O)CC5S4)c3)CC2)c1 (configuration not stated),/,.,.,.,.,.
O=C(O)c1cc(O)c2c(c1)C(=O)c1cccc(O)c1C2=O,28µM,-91,56µM,50µM,?,?
O=C(Nc1ccncc1)c1ccc(Cl)c(S(=O)(=O)N2CCc3ccccc32)c1,/,.,?,50.1µM,.,.
CN(C)c1nc(N2CCOCC2)nc(N(c2ccccc2)c2ccccc2)n1,.,.,.,.,.,.
Cc1ccc(C)c(Cn2c(=O)n(CCCCC(=O)NCc3ccc4c(c3)OCO4)c(=O)c3ccccc32)c1,/,/,.,.,.,/
Cc1ccc(C(=O)N/C(=C\c2ccc(F)cc2)C(=O)NCCCn2ccnc2)cc1,/,.,.,79µM,.,/
COc1ccc([N+](=O)[O-])cc1NC(=O)C(C)NNC(=O)c1cccc([N+](=O)[O-])c1 (configuration not stated),/,.,.,/,.,.
O=C(N/N=C/c1ccc(-c2ccc(Cl)c(C(=O)O)c2)o1)c1cc2c(ccc3ccccc32)o1,.,-79.8,.[11.4 µM],28.2µM,?,/
Cc1ccc(C)c(NC(=O)CSc2nncn2C)c1,/,.,.,.,.,.
COCC1=C2c3ccccc3[C@H](C[N+](=O)[O-])C(C(=O)OC)(C(=O)OC)C[C@@H]2n2c(=O)n(-c3ccccc3)c(=O)n2C1,.,/,/,/,/,/
O=S1(=O)CCN(Cc2ccncc2)CC1,/,.,/,/,/,/
O=C(NCc1ccccn1)c1ccc(OC2CCN(Cc3ccc(CO)o3)CC2)cc1,/,.,.,.,.,/
SMILES,KDM4E inh,PI5P4Ka inh,JMJD2A Tudor,BAZ2B block,HP1b chromo inh,L3MBTL1 block
CCC(CO)Oc1cc(NCc2ccccc2F)c2ncn(C(C)C)c2c1 (configuration not stated),/,.,?,?,.,.
CCN(CC)c1nc2ccccc2nc1C(=O)Nc1ccc(C(C)=O)cc1,/,/,.,.,.,/
COC(=O)C1=C(C)N(Cc2ccccc2)C(=NCC(C)C)N[C@H]1c1cccc(F)c1,/,.,25µM,?,.,.
Cc1cc(Nc2cccc(C(F)(F)F)c2)nc2ccc(NC(=O)c3ccc(N(C)C)cc3)cc12,/,/,.,.,.,/
CC(C)C[C@@H](CN)NC(=O)c1nc[nH]c1C(=O)N[C@@H](CC(C)C)C(=O)CNC[C@H](C)NC(=O)c1nc[nH]c1C(=O)N[C@@H](CC(=O)O)C(=O)O,/,.,79µM,/,.,/
C[C@@H](CN1c2ccccc2Sc2ccccc21)N(C)C,.,/,/,/,/,/
COc1ccc(/C=N/Nc2nc(C(=O)O)cs2)cc1,/,-63,?,45µM,.,?
c1csc(-c2nn3c(C4COc5ccccc5O4)nnc3s2)c1 (configuration not stated),32µM,/,.,.,.,.
O=C(Nc1cccc(-n2cccn2)c1)C1CCCN(Cc2cc3ccccc3[nH]2)C1 (configuration not stated),/,.,?,71µM,.,/
O=S(=O)(Nc1ccc(N2CCCCC2)cc1)c1ccccc1F,.,.,?,50µM,?,.
Cc1nn(Cc2ccc(Cl)c(Cl)c2)c(C)c1NC(=O)c1cc(-c2ccc3c(c2)OCO3)on1,.,/,.,50µM,.,.
COc1ccc(N=C2S/C(=C\c3ccc(OCC(=O)O)cc3)C(=O)N2CCc2c[nH]c3ccccc23)cc1,.,-57,8.9µM,14µM,18µM,.
CCOCCCNC(=O)C(NC(=O)C1CCC(C)CC1)C(C)C (configuration not stated),/,/,.,.,.,/
O=c1c2cc(N3CCOCC3)ccc2[nH]c(=S)n1Cc1ccccn1,?,/,28µM,.,.,.[11.4 µM]
O=C(C[n+]1ccccc1)Nc1c(Cl)cc(Cl)cc1Cl,.,.,.,35µM,.,11µM
O=C(Nc1ccc2ccccc2c1)C(=O)C1C(=O)Nc2ccccc21 (configuration not stated),8.9µM,/,/,.,/,.
O=C1C(=O)N(Cc2ccco2)C(c2cccc(Cl)c2)/C1=C(\O)c1ccc2c(c1)OCCO2 (configuration not stated),.,.,79µM,?,.,.
Cc1c(-c2ccc(Cl)cc2)oc(=O)c2c(N)n(-c3ccccc3)nc12,?,.,.,50µM,.,.
Cc1cc(S(=O)(=O)N2CCOCC2)ccc1F,.,.,79.4µM,.,?,.
O=C1c2cccc3c([N+](=O)[O-])ccc(c23)C(=O)N1c1ccc(Cl)cn1,.,/,?,44.7µM,?,.
O=c1c2ccccc2nc2n1CCCCC2,.,.,.,.,.,.
Cc1cccc(NC(=O)c2oc3ccccc3c2NC(=O)c2cc(=O)c3ccccc3o2)c1,/,/,.,.,.,/
Cc1cccc(NCc2ccc(N(C)C)cc2)n1,/,.,50µM,40µM,?,?
CCN1/C(=C2/SC(=S)N(C)C2=O)C=Cc2cc(C)ccc21,/,.,.,/,.,/
Cc1ccc(S(=O)(=O)N2CCOCC2)cc1-c1n[nH]c(=S)n1-c1ccccc1,/,.,6.3µM,.,.,.
COc1cc(CNCCNC(=O)c2cccs2)cc(OC)c1OC,.,.,28.2µM,89.1µM,.,.
OCC1(Cc2ccc(Cl)cc2)CCN(Cc2ccc(F)c(F)c2)CC1,.,.,.,.,.,.
C[C@@H]1CN(Cc2nnnn2CC(=O)NCCCn2cccn2)C[C@H](C)O1,/,.,/,/,/,/
O=C(NCc1ccccc1)NC(O)C(Cl)(Cl)Cl (configuration not stated),.,.,.,.,.,.
